Measurements: PubChem BioAssay AID1782 (National Center for Advancing Translational Sciences (NCATS), 2009)
Records with an inconclusive call do not appear. Values without a mark were called inactive. Calls of active or inactive are those of the source. The call rests on the fitted dose curve; in most records, active means well fitted curve in the direction sought with a large enough effect; inconclusive means small, poorly fitted or top-dose-only effect, or another doubt; inactive means no such curve, though single readings can be large or run the other way.

What follows are compounds tested against Pyruvate kinase PKLR (Homo sapiens) (UniProt P30613) (assay: Confirmation Concentration-Response Assay for Activators of Human Reticulocyte Pyruvate Kinase). Settings: purified hPK-R, Kinase-Glo ATP luminescence, 1 h; series mostly up to 57.5 µM; activity change, positive = activation: at the top concentration.
Pyruvate kinase PKLR (Homo sapiens), sequence (P30613 whole entry, looked up): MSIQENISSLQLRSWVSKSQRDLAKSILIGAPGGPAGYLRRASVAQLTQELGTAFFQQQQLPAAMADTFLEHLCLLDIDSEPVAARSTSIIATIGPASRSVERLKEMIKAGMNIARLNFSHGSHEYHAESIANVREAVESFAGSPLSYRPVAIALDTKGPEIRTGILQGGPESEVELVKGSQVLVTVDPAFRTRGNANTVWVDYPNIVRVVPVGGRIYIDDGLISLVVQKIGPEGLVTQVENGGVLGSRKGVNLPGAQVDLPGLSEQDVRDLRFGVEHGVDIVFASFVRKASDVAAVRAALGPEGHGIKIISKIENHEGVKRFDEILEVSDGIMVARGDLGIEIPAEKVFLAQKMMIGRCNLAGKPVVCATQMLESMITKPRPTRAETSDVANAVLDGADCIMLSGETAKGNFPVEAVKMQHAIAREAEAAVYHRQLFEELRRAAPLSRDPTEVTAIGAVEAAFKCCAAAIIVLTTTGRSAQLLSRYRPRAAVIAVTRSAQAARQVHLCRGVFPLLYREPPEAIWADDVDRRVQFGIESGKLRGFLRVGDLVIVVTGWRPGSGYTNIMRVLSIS
Description: Confirmatory assay NIH Chemical Genomics Center [NCGC] Wael M. Rabeh, Lyudmila Nedyalkova and Hee-Wan Park [Structural Genomics Consortium, 100 College St. Toronto, Ontario, Canada] NCGC Assay Overview: Human pyruvate kinase reticulocyte (hPK-R) enzyme was supplied as a highly purified (>95% pure) preparation from Structural Genomics Consortium in Toronto (Ontario, Canada) and assayed for its ability to generate ATP from ADP using phosphoenolpyruvate (PEP) as a substrate. ATP generation was detected in a coupled reaction by luciferase-mediated luminescence, an ATP-dependent process. Pyruvate kinase substrates, PEP and ADP, were present in the assay at Km and approximately 10-fold below Km respectively. The enzyme was assayed at an intermediate level of activity to screen for both inhibitors and activators.
NCGC Assay Protocol Summary for R-isoform Three uL of substrate mix (at r.t.) in assay buffer (50 mM Imidazole pH7.2, 50 mM KCl, 7 mM MgCl2, 0.01% Tween 20, 0.05% BSA) was dispensed into white solid bottom 1,536 well microtiter plates so that the final concentrations of substrates in the assay were 0.1 mM ADP and 0.5 mM PEP. 23 nL of compound were delivered by a pin tool and 1 uL of enzyme mix (final concentration of 0.1 nM) in assay buffer (4 degree Celsius) was added. Plates were incubated at room temperature for 1 hour. Two uL of detection mix (Kinase-Glo, Promega; at 4 degree Celsius protected from light) was added and luminescence read by a ViewLux (Perkin Elmer) at 1 second exposure/plate. Data were normalized to the uninhibited (row 31). Additionally, a no enzyme and 5-fold enzyme control was dispensed in row 32, split equally between the two conditions.
For `Cc1cc2c(s1)c1cnn(Cc3cccc(F)c3)c(=O)c1n2C`, the “activity change, positive = activation” value was -2.76%.
For `Cc1ccc(Cn2ncc3c4sc(C)cc4n(C)c3c2=O)c(C)c1`, the “activity change, positive = activation” value was -3.18%.
With `O=C(c1c(F)cccc1F)N1CCN(S(=O)(=O)c2ccc3c(c2)OCCO3)CC1` the “activity change, positive = activation” value was -15.6%.
For `CCn1c2cc(C)sc2c2cnn(Cc3ccccc3F)c(=O)c21`, the “activity change, positive = activation” value was -6.91%.
`Cc1cc2c(s1)c1cnn(Cc3ccc(S(C)(=O)=O)cc3)c(=O)c1n2C` was tested, and the “activity change, positive = activation” value was -3.65%.
For `Cc1cc2c(s1)c1cnn(Cc3ccc(C(F)(F)F)cc3)c(=O)c1n2C`, the “activity change, positive = activation” value was 1.32%.
In the case of `CC1(C)CCc2cc(S(=O)(=O)N3CCN(S(=O)(=O)c4c(F)cccc4F)CC3)ccc2O1`, the Potency is reported as “inactive”.
With `CCCc1cc(F)c(S(=O)(=O)N2CCN(S(=O)(=O)c3ccc4c(c3)OCCO4)CC2)cc1F` the “activity change, positive = activation” value was -0.771%.
For `COc1ccc(Cn2ncc3c4sc(C)cc4n(C)c3c2=O)cc1`, the “activity change, positive = activation” value was 2.35%.
With `Cc1cc2c(s1)c1cnn(Cc3cccc(Cn4ncc5c6sc(C)cc6n(C)c5c4=O)c3F)c(=O)c1n2C` the “activity change, positive = activation” value was -2.51%.
For `O=C(c1ccc2c(c1)OCCO2)N1CCN(S(=O)(=O)c2c(F)cccc2F)CC1`, the “activity change, positive = activation” value was -13.7%.
With `Cc1cc2c(s1)c1cnn(Cc3cccc(F)c3F)c(=O)c1n2C` the “activity change, positive = activation” value was -17%.
With `Cn1c2ccsc2c2cnn(Cc3ccccc3F)c(=O)c21` the “activity change, positive = activation” value was -11%.
In the case of `COc1cc2c(s1)c1cnn(Cc3ccccc3F)c(=O)c1n2C`, the “activity change, positive = activation” value is reported as 1.99%.
`O=S(=O)(c1cccc(C(F)(F)F)c1)N1CCN(S(=O)(=O)c2ccc3c(c2)OCCO3)CC1` was tested, and the “activity change, positive = activation” value was 5.75%.
`Cc1cc2c(s1)c1cnn(Cc3c(F)cccc3Cl)c(=O)c1n2C` was tested, and the “activity change, positive = activation” value was 1.3%.
`COc1ccc(Cn2ncc3c4sc(C)cc4n(C)c3c2=O)cc1F` was tested, and the “activity change, positive = activation” value was -3.6%.
`COc1ccc(S(=O)(=O)N2CCN(S(=O)(=O)c3ccc4c(c3)OCCO4)CC2)cc1` was tested, and the Potency was 1410 nM (active).
For `Cc1cc2c(s1)c1cnn(-c3ccccc3)c(=O)c1n2C`, the “activity change, positive = activation” value was 2.99%.
In the case of `Cc1cc2c(s1)c1cnn(Cc3ccc(-c4ccccc4)cc3)c(=O)c1n2C`, the “activity change, positive = activation” value is reported as -5.57%.
For `Cc1cc2c(s1)c1cnn(Cc3ccc(F)cc3)c(=O)c1n2C`, the “activity change, positive = activation” value was -3%.
For `Cc1cc2c(s1)c1cnn(Cc3c(F)cccc3F)c(=O)c1n2C`, the “activity change, positive = activation” value was -1.31%.
For `Cn1c2ccsc2c2ncn(Cc3ccccc3F)c(=O)c21`, the “activity change, positive = activation” value was 1.87%.
In the case of `O=C(CN1C(=O)N/C(=C\c2cccn2-c2cccc(C(=O)O)c2)C1=O)Nc1ccccc1F`, the “activity change, positive = activation” value is reported as -17.4%.
With `CC(=O)Nc1cc2c(s1)c1cnn(Cc3ccccc3F)c(=O)c1n2C` the “activity change, positive = activation” value was 2.97%.
For `CC(C)c1cc2c(s1)c1cnn(Cc3ccccc3F)c(=O)c1n2C`, the “activity change, positive = activation” value was -6.48%.
`Cc1cc2c(s1)c1cnn(Cc3ccc(Cl)cc3)c(=O)c1n2C` was tested, and the “activity change, positive = activation” value was 4.3%.
With `CC(=O)c1cc2c(s1)c1cnn(Cc3ccccc3F)c(=O)c1n2C` the “activity change, positive = activation” value was 3.32%.
`Cc1cc2c(s1)c1cnn(Cc3ccc(F)cc3F)c(=O)c1n2C` was tested, and the “activity change, positive = activation” value was -0.917%.
In the case of `Cc1cc2c(s1)c1c(C)nn(Cc3ccccc3F)c(=O)c1n2C`, the “activity change, positive = activation” value is reported as 2.83%.
With `Cn1c2cc(C=O)sc2c2cnn(Cc3ccccc3F)c(=O)c21` the “activity change, positive = activation” value was -8.47%.
In the case of `COc1ccc(S(=O)(=O)N2CCN(S(=O)(=O)c3ccc(OC)cc3)CC2)cc1`, the Potency is reported as “inactive”.
With `Cn1c2cc(S(C)=O)sc2c2cnn(Cc3ccccc3F)c(=O)c21` (stereo not given) the “activity change, positive = activation” value was -8.85%.
With `O=S(=O)(c1c(F)cccc1F)N1CCN(S(=O)(=O)c2c(F)cccc2F)CC1` the “activity change, positive = activation” value was -2.36%.
For `Cc1cc2c(s1)c1cnn(Cc3cc(C(F)(F)F)cc(Cl)c3F)c(=O)c1n2C`, the “activity change, positive = activation” value was -0.735%.
With `O=S(=O)(NCCNS(=O)(=O)c1c(F)cccc1F)c1ccc2c(c1)OCCO2` the “activity change, positive = activation” value was 10.2%.
In the case of `O=S(=O)(c1ccc2c(c1)OCCO2)N1CCN(S(=O)(=O)c2cccc[n+]2[O-])CC1`, the “activity change, positive = activation” value is reported as 2.18%.
For `Cn1c2cc(C#N)sc2c2cnn(Cc3ccccc3F)c(=O)c21`, the Potency was “inactive”.
In the case of `Cc1cc2c(s1)c1cnn(Cc3ccccc3F)c(=O)c1n2C`, the Potency is reported as “inactive”.
With `Cc1cc2c(s1)c1cnn(Cc3ccc(C(C)C)cc3)c(=O)c1n2C` the “activity change, positive = activation” value was 1.33%.
